Measurements published in the supplement of paper PMC11732987, “Enantioselective OTUD7B fragment discovery through chemoproteomics screening and high-throughput optimisation” (Communications Chemistry, 2025).

Experiments:
Test in all cases: log2 ratio of Biotin-Ahx-Ub-VS probe labelling (fragment/DMSO); higher = less target engagement (more negative = stronger competition), active = hit call of the paper (q ≤ 0.05, log2 ratio ≤ -1)
Settings in all cases: compound concentration: 200 uM; treatment time: 3 h
USP34 = USP34 (UniProt Q70CQ2)
Summary of the method: (§1)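 HEK293T lysate (495 µg per sample, in Tris/CHAPS/IGEPAL buffer with protease inhibitors) was treated in triplicate with fragment at 200 µM or with DMSO for 3 h. It was then treated with Biotin-Ahx-Ub-VS (0.5 µM final) for 1 h. Labelled DUBs were NeutrAvidin-enriched, digested with LysC and trypsin, and run by diaPASEF LC-MS/MS. Spectronaut label-free quantities were global-median-normalised. Values are average log2 ratios fragment/DMSO by unpaired t-test, using proteins with ≥2 unique peptides.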

USP36 = target: T1, USP36 (UniProt Q9P275)
T1 sequence (whole entry): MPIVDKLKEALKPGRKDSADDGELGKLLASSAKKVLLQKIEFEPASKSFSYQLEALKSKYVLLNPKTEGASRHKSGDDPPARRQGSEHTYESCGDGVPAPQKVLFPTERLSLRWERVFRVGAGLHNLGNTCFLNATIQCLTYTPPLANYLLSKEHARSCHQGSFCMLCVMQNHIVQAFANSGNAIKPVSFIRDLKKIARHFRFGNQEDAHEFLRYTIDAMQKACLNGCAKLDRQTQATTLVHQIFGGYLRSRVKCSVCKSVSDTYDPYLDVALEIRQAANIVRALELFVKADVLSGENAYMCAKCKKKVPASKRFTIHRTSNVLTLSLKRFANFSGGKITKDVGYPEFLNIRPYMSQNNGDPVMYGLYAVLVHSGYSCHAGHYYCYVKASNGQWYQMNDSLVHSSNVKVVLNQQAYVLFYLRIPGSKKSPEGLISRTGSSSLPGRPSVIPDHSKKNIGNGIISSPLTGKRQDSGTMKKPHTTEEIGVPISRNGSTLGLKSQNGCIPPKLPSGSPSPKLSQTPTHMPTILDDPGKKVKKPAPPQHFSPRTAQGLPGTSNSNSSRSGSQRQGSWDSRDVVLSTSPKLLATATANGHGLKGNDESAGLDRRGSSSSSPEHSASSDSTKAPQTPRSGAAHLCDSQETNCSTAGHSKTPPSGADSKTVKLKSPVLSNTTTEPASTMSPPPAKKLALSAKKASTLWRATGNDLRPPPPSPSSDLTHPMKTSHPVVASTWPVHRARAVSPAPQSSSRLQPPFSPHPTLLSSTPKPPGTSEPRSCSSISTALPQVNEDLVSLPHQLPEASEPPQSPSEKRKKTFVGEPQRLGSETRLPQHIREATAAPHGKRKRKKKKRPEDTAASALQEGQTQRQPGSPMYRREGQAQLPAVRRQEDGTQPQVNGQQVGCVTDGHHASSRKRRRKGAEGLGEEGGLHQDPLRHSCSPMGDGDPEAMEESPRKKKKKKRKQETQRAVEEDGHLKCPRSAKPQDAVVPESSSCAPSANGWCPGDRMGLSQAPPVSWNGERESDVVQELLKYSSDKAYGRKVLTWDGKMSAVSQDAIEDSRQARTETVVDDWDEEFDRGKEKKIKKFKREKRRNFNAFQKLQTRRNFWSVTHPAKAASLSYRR
Summary of the method: as §1

USP38 = target: T2, USP38 (UniProt Q8NB14)
T2 sequence (whole entry): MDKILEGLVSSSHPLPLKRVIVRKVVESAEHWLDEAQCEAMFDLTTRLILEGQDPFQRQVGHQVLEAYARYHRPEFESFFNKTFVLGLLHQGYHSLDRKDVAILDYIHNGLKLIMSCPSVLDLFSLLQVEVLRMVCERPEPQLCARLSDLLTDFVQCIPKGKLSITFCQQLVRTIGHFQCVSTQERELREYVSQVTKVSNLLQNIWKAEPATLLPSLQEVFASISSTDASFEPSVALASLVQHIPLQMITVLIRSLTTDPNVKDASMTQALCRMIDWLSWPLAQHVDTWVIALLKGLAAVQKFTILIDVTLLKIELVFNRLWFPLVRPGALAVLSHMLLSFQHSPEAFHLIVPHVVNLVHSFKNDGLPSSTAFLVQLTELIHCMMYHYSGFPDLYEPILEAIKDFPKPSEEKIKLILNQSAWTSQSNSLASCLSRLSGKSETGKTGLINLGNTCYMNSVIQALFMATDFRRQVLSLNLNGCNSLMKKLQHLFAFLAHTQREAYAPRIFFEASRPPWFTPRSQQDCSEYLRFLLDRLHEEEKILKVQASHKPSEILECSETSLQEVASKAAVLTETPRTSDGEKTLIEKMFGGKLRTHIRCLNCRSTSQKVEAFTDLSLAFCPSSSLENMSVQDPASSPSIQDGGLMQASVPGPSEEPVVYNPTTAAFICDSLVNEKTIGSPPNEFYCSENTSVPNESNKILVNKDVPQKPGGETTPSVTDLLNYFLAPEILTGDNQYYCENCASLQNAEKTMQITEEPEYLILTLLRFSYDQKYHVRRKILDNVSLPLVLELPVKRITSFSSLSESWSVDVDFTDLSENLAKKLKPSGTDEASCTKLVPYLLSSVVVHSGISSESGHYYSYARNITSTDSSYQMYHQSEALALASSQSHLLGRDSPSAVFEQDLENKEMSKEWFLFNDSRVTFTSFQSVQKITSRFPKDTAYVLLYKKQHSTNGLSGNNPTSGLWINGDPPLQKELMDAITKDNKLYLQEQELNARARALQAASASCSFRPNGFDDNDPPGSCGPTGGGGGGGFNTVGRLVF
Summary of the method: as §1

USP39 = target: T3, USP39 (UniProt Q53GS9)
T3 sequence (whole entry): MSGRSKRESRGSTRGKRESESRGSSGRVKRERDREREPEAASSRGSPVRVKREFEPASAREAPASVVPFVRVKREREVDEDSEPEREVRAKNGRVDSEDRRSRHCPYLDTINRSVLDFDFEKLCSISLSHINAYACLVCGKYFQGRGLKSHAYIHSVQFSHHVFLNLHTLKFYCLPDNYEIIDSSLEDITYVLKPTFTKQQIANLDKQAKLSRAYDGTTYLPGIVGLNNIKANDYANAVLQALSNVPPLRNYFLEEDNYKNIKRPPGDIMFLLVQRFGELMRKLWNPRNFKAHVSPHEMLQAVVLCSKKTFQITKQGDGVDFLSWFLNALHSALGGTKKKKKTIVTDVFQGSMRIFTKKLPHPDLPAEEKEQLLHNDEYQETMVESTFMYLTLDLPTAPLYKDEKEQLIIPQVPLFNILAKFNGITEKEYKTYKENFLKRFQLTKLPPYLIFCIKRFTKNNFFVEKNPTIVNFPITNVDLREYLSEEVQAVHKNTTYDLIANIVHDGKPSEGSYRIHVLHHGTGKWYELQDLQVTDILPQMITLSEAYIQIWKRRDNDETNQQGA
Summary of the method: as §1

USP4 = target: T4, USP4 (UniProt Q13107)
T4 sequence (whole entry): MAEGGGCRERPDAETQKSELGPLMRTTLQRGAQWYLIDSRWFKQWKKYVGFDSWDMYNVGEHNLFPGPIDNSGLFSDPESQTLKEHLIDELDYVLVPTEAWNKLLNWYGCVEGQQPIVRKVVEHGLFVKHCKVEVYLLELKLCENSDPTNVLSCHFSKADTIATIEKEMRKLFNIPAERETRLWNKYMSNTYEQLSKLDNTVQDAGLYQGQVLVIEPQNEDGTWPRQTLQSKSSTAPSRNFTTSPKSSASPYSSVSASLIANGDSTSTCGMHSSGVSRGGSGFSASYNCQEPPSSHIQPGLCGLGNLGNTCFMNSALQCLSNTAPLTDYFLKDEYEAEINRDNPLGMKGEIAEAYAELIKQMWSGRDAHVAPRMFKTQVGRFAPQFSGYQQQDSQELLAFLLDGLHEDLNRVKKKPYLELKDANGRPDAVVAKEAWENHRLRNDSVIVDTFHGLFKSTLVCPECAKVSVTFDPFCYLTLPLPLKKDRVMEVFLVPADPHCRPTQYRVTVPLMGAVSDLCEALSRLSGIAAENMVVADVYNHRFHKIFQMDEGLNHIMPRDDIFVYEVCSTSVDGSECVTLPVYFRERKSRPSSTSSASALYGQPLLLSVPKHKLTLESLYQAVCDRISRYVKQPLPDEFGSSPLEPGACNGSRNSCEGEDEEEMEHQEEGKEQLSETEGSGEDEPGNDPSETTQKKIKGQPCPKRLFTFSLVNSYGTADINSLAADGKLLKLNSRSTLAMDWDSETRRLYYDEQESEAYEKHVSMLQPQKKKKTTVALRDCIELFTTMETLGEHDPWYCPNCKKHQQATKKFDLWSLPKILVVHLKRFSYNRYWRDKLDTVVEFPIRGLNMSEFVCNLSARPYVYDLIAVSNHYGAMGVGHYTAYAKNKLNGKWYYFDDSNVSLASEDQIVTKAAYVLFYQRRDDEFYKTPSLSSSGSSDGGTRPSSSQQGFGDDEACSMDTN
Summary of the method: as §1

Measured: log2 ratio of Biotin-Ahx-Ub-VS probe labelling

USP34, sequence (Q70CQ2 whole entry, the tested form may be a part): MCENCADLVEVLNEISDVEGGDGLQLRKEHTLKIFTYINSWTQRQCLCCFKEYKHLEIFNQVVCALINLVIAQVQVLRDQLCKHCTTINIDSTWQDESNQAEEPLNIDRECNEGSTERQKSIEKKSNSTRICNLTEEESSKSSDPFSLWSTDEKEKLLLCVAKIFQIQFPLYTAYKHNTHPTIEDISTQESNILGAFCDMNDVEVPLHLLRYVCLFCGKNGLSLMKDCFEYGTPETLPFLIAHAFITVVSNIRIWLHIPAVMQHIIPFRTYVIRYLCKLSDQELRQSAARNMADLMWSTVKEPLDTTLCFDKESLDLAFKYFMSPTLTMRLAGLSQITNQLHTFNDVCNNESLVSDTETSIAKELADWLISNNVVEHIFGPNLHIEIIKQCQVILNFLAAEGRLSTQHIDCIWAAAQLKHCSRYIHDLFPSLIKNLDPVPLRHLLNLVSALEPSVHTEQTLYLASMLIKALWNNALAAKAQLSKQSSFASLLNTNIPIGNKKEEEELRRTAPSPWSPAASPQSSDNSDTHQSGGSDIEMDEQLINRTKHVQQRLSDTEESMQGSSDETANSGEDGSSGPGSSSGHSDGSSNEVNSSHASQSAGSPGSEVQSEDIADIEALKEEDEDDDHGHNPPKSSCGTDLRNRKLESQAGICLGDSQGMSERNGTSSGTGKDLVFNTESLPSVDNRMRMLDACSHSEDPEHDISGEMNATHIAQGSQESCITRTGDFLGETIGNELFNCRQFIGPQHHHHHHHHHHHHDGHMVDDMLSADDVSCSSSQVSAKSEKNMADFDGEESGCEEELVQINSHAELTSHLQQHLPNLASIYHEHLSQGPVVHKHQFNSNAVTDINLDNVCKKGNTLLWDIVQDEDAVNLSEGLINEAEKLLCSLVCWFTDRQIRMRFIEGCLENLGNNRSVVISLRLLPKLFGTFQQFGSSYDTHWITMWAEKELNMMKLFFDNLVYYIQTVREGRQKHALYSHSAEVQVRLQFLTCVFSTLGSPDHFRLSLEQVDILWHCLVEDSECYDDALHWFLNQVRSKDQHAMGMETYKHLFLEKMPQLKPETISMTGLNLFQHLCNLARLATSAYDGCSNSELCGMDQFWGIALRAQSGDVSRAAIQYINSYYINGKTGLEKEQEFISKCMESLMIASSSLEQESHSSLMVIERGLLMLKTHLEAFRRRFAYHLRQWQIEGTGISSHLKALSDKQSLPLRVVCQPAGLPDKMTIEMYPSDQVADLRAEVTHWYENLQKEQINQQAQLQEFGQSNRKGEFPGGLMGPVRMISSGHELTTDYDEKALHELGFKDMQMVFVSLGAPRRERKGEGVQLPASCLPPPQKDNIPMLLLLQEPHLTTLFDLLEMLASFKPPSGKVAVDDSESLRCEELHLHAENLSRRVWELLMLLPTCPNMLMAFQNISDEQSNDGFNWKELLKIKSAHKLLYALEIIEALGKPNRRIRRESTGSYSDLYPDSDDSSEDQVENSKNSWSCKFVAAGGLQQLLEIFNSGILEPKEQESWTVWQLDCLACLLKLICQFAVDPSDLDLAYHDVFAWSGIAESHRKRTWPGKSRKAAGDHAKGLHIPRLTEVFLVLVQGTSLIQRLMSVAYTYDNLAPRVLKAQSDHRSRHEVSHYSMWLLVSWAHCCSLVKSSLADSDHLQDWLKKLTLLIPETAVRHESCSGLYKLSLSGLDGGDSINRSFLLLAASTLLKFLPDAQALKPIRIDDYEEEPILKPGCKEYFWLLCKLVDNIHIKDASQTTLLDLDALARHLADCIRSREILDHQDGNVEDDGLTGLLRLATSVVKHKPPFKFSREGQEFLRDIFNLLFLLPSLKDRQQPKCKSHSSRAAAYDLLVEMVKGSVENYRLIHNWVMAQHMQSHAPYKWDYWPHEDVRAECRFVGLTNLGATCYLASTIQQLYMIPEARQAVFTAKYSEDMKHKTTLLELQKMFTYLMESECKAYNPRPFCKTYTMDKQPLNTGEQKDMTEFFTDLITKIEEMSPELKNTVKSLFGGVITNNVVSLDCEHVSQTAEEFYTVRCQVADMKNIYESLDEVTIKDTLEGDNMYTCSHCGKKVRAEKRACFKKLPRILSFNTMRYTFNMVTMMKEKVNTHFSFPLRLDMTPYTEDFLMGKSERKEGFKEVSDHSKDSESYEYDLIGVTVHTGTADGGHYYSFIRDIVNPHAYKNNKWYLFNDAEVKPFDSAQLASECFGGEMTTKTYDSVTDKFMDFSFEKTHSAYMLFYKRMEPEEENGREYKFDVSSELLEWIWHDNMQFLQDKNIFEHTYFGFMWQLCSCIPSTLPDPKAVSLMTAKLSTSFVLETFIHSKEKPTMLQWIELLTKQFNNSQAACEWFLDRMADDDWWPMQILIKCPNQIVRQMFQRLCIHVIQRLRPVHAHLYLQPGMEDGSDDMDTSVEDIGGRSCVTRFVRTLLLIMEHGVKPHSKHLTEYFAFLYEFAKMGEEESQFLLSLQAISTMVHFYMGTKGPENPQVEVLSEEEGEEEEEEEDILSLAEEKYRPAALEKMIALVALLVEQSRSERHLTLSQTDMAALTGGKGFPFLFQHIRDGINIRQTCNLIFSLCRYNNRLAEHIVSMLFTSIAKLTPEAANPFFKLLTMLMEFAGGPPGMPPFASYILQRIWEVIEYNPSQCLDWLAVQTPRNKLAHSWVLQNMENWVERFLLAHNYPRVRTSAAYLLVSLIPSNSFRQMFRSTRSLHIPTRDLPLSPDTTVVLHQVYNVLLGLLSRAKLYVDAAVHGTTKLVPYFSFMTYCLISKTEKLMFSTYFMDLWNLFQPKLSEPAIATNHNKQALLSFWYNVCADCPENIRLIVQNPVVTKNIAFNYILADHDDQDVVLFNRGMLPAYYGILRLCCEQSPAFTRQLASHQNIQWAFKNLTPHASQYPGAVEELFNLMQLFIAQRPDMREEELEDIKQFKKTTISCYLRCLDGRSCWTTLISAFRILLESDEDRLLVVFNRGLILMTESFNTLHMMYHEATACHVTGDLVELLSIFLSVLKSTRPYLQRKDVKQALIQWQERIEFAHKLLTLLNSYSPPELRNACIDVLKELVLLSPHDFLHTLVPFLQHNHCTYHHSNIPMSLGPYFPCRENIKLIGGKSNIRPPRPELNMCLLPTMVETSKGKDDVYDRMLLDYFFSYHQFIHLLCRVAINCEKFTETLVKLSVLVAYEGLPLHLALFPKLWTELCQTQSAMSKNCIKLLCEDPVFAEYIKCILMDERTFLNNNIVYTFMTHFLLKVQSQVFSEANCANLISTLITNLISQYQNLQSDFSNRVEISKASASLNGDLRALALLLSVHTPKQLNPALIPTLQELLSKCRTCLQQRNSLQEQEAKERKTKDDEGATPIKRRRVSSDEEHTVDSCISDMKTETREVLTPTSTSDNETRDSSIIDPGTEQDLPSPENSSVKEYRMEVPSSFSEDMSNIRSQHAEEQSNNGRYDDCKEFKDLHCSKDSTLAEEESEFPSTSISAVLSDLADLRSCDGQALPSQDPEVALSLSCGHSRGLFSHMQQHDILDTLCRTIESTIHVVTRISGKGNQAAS

O=C(CCl)Nc1cc(Cl)ccc1-n1cncn1
inactive: USP34 -0.448 | USP36 -0.325 | USP38 -0.932 | USP39 0.142 | USP4 -0.712
